From PubChem BioAssay
D1 antag: human D1 dopamine receptor antagonism. activity change, negative = inhibition, % at 10 µM. P21728. HEK293 TREx D1 cells, calcium flux, dopamine EC80; active compounds read low. 360,000 tested, 3.2% active; in the data active = activity change below about -30%
Target sequence (P21728 whole entry, looked up): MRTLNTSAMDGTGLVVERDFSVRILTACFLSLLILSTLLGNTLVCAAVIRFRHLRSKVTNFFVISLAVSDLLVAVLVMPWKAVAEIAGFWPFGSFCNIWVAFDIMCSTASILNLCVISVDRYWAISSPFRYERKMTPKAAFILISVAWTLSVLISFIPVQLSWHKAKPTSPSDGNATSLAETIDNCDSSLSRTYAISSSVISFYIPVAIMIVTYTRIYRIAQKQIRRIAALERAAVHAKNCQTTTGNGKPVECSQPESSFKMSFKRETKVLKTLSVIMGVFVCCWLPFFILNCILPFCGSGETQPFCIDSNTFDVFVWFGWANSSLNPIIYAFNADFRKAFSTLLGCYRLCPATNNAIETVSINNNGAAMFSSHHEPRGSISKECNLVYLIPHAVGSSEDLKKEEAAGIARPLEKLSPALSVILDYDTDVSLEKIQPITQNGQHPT
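HEK293 T-REx cells expressing inducible, force-coupled D1 receptor; no-wash Ca dye, 30–90 min RT. Cmpd → 180 s read at 1 Hz → EC80 DA → 180 s read.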
TRHR ag: activates the human TRH receptor; TRHR cells, calcium flux fluo-8, FDSS agonist mode; 360,000 tested, 0.18% active; activation, % at 2 µM; AID 493084; P34981
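Read-out: compound-evoked intracellular calcium rise in TRHR cells, fluo-8 dye, kinetic FDSS fluorescence at 1 s/cycle following a 10-cycle baseline. Cells cultured overnight before dye loading (30 min–1.5 h, RT).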
D1 potentiator: enhances dopamine response at the human D1 receptor | P21728 | HEK293 TREx D1 cells, calcium flux, dopamine EC20 potentiation | potentiation, % at 10 µM | 360,000 tested, 0.036% active; in the data active = potentiation above about 30%
TRHR PAM: allosteric enhancers of human TRH receptor. TRHR cells, fluo-8 calcium fluorescence, EC20 TRH enhancement. 360,000 tested, 0.66% active. enhancement, % at 2 µM. AID 493056. P34981; in the data active = enhancement above about 30%
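TRHR-expressing cells loaded with fluo-8 calcium dye were read kinetically (ex 480/em 530) during compound addition, then stimulated with an EC20 of TRH (10 nM final). Enhancement of the Gq-mediated intracellular calcium response was scored.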
D1 agonist: activates the human D1 dopamine receptor; P21728; HEK293 T-REx D1 cells, calcium flux, agonist mode; activation, % at 2 µM; 360,000 tested, 1% active; AID 504660
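Inducible HEK293 T-REx D1 cells, force-coupled to calcium signalling, were plated at 4000 cells/well with tetracycline and held overnight at 30 C. After no-wash calcium dye loading, compound-evoked calcium rise over 180 s flagged agonists.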
A number is an active result; 0 = inactive; - = not tested or not shown. Only some compounds are listed: those with a hit (about 4.6% of all), similar ones and a draw of the others. Cut-off read from the data, not from the text of the source, unless noted: active = activation above about 30%; inactive = the rest.

SMILES	D1 antag	TRHR ag	D1 potentiator	TRHR PAM	D1 agonist
COc1cccc(N2CCN(c3ncnc4c3[nH]c3ccc(F)cc34)CC2C)c1 (stereo not given)	-35	0	0	0	0
COc1ccc2nc(SCC(=O)N(C)CC(=O)Nc3ccc(F)cc3)[nH]c2c1	0	0	0	36	0
CN(C)c1ccc(-c2nnc(SCC3CCCO3)n2C)cc1 (stereo not given)	0	0	0	0	0
C(=C\c1nnc(-c2cccs2)o1)/c1ccccc1	0	0	0	0	0
COc1ccc(C(=O)/C(C#N)=N/Nc2cccc([N+](=O)[O-])c2)cc1	-32	0	0	0	0
Cc1cc(-c2ccc(C)c(S(=O)(=O)Nc3cccc(C)n3)c2)on1	-44	0	0	0	0
CNc1c(NS(=O)(=O)c2ccc(Cl)s2)c(=O)oc2ccccc12	0	0	0	0	0
COC(=O)c1cc(OC)c(OC)cc1NC(=S)N1CCN(Cc2ccccc2)CC1	-32	0	0	0	0
Cc1cc(OCc2cc(C(=O)N(C)C3CCOCC3)no2)cc(C)c1Cl	0	0	0	0	0
CCOc1ccccc1OCCn1nc2ccccc2n1	0	0	0	0	0
O=C(OCCc1ccccc1)c1cc(O)c(O)c(O)c1	0	0	0	0	0
Cc1cc(N2C(=O)CC(N3CCN(c4ccc(C(=O)c5cccs5)cc4)CC3)C2=O)no1 (stereo not given)	0	0	0	0	0
CCOc1ccc(CNS(=O)(=O)c2c(C(=O)N3CCCC3)c(C)n(C)c2C)cc1OC	0	0	0	0	0
CCOc1cc(C(Nc2cc(C)ccn2)c2ccc3cccnc3c2O)ccc1OC (stereo not given)	0	0	0	41	0
CCSc1ncc(Cl)c(C(=O)Nc2ccccc2F)n1	0	0	0	0	0
CCOCCn1c(=NC(=O)/C=C/c2ccccc2Cl)sc2cc(NC(C)=O)ccc21	0	0	0	0	0
Cc1ccc(S(=O)(=O)c2cn(CC(=O)Nc3ccc(Cl)cc3)c3ccc(F)cc3c2=O)cc1C	0	0	0	0	0
Cc1ccc(NC(=O)c2ccccc2NS(=O)(=O)c2ccc(Cl)s2)cc1S(=O)(=O)N1CCOCC1	-50	0	0	0	34
CCO[C@H]1OC(C(=O)NC2CC2)=C[C@@H](c2ccc(Br)cc2)[C@@H]1CCCO	-59	0	0	0	0
CCC1(c2ccc(F)cc2)NC(=O)N(CC(=O)N2c3ccccc3CC2C)C1=O (stereo not given)	0	0	0	0	85
COc1ccc(-c2nc3ccccn3c2NCc2ccc3c(c2)OCO3)cc1	0	0	0	0	0
O=C(Nc1ccccc1C(=O)NCCN1CCOCC1)c1ccc(Cl)cc1Cl	-31	0	0	0	0
Cc1ccc(N(C)C(=O)c2sc3nc4n(c(=O)c3c2C)CCCC4)cc1C	0	0	0	0	0
CS(=O)(=O)c1ncc(Cl)c(C(=O)Nc2ccc(N3CCOCC3)cc2)n1	-35	0	0	0	0
COc1ccc(N2CCN(C(=O)C3CCCN(S(=O)(=O)c4ccc5c(c4)CCCN5C(C)=O)C3)CC2)cc1 (stereo not given)	0	0	0	0	0
SMILES	D1 antag	TRHR ag	D1 potentiator	TRHR PAM	D1 agonist
O=c1cc(-c2ccccc2)nc(Cc2c(Cl)cccc2Cl)[nH]1	0	0	0	31	0
Cc1ccc(NC(=O)Cc2noc3ccccc23)nc1	-32	0	0	0	0
COc1ccc(C(CNC(=O)c2ccc(C)c(S(=O)(=O)Nc3ccccc3OC)c2)N2CCCC2)cc1 (stereo not given)	-38	0	0	0	0
O=C(CSc1nnnn1C1CC1)N1CCN(Cc2ccccc2F)CC1	-34	0	0	0	0
COc1cc(C)ccc1OCC(=O)NC1CCCCCC1	-30	0	0	0	0
CC(=O)c1ccc(NC(=O)CSc2nnc(Cn3cnc4ccccc43)o2)cc1	0	0	0	0	0
COc1cc(NC(=O)c2ccc3c(c2)OCO3)c2ncccc2c1	-31	0	0	0	0
COC(=O)N(NC(=O)C(O)(c1ccccc1)c1ccccc1)c1ccccc1	0	0	0	0	0
CCN(Cc1ccccc1)C(=O)Cn1c(=O)oc2ccccc21	0	0	0	0	0
O=C(c1cc(-c2ccc(Cl)cc2)n[nH]1)N1CCN(C(=O)c2ccco2)CC1	0	0	0	0	0
COc1ccc(OCCCCn2c(CO)nc3ccccc32)cc1	-53	0	0	0	0
CN(Cc1ccccc1)C(=O)C(C(=O)c1ccc(F)cc1)n1cc(Cl)ccc1=O (stereo not given)	0	0	0	0	0
CSc1nc(N)nc(SCCS(=O)(=O)c2ccc(Cl)cc2)c1C#N	-31	0	0	0	0
